# According to PubChem BioAssay AID1611 (NINDS Approved Drug Screening Program, 2009):
# Assay: inducers of human heat shock response, cell-based, HSE luciferase (AID 1611)
# Settings: human cells, HSE-luciferase heat shock reporter; stronger effect = higher value
row,SMILES,fold change
1,[N-]=[N+]=CC(=O)OCC(N)C(=O)O (centres undefined),1.29
2,Clc1ccc(CSC(Cn2ccnc2)c2ccc(Cl)cc2Cl)cc1 (centres undefined),0.83
3,CC[C@@H]1/C=C/C=C/C[C@H](C)[C@@H](O)[C@](C)(O)C(=O)[C@H](C)[C@@H](O)[C@H](C)C(=O)[C@H](C)[C@@H](O)[C@H](C)/C=C/C(=O)O[C@H]2[C@@H](C)[C@@H](CC1)O[C@@]1(CC[C@@H](C)[C@@H](C[C@H](C)O)O1)[C@@H]2C,1.06
4,CNC1(c2ccccc2Cl)CCCCC1=O (centres undefined),1.39
5,CC(=O)Nc1cc([As](=O)(O)O)ccc1O,0.73
6,CN(C)[C@@H]1C(=O)C(C(N)=O)=C(O)[C@@]2(O)C(=O)C3=C(O)c4c(O)cccc4[C@@](C)(O)[C@H]3[C@H](O)[C@@H]12,1.27
7,NC(=O)CN1CCCC1=O,0.86
8,Clc1ccc(COC(Cn2ccnc2)c2ccc(Cl)cc2Cl)cc1 (centres undefined),1.04
9,C[C@H]1O[C@@H](O[C@H]2[C@@H](O)C[C@H](O[C@H]3[C@@H](O)C[C@H](O[C@H]4CC[C@]5(C)C6CC[C@]7(C)[C@@H](C8=CC(=O)OC8)CC[C@]7(O)C6CC[C@@H]5C4)O[C@@H]3C)O[C@@H]2C)C[C@H](O)[C@@H]1O (some centres undefined),78
10,O=c1[nH]oc2c1CCNC2,1.02
11,COc1ccc2c(c1OC)C(=O)O[C@H]2[C@H]1c2cc3c(cc2CCN1C)OCO3,0.8
12,Clc1ccc(COC(Cn2ccnc2)c2ccc(Cl)cc2Cl)c(Cl)c1 (centres undefined),0.8
13,CC(CCc1ccccc1)NC(C)C(O)c1ccc(O)cc1 (centres undefined),1.23
14,CCCCC[C@H]1C(=O)O[C@H](C)[C@H](NC(=O)c2cccc(NC=O)c2O)C(=O)O[C@@H](C)[C@@H]1OC(=O)CC(C)C,0.64
15,CCC1(CC)C(=O)C=CNC1=O,1.24
16,C=C[C@H]1CN2CC[C@H]1C[C@@H]2[C@H](O)c1ccnc2ccccc12,1.18
17,NCC(CC(=O)O)c1ccc(Cl)cc1 (centres undefined),1.37
18,O=[N+]([O-])c1cc(O)c(O)c([N+](=O)[O-])c1,0.87
19,CC(=O)OCC1=C(C(=O)O)N2C(=O)[C@@H](NC(=O)CCCC(N)C(=O)O)C2SC1 (some centres undefined),0.85
20,CNC(C)(C)Cc1ccccc1,1.1

row,SMILES,fold change
1,CC(=O)OC1CN2CCC1CC2 (centres undefined),0.77
2,C[C@H](N)[C@H](O)c1ccc(O)c(O)c1,1.53
3,C[C@@H]([C@H](O)c1ccccc1)N(C)C,1.08
4,N#CC(O[C@@H]1O[C@H](CO[C@@H]2O[C@H](CO)[C@@H](O)[C@H](O)[C@H]2O)[C@@H](O)[C@H](O)[C@H]1O)c1ccccc1 (some centres undefined),0.7
5,CNC(C)C(O)c1ccccc1 (centres undefined),0.96
6,C[C@@H]1C[C@@H]([C@H](O)CC2CC(=O)NC(=O)C2)C(=O)[C@@H](C)C1,0.84
7,NCC(O)c1ccc(O)cc1 (centres undefined),1.61
8,CCN1C[C@@]2(COC)C3[C@@H](OC)[C@H]4[C@@H]1[C@]3(C(OC)C[C@H]2O)C1C[C@@]2(O)[C@H](OC(=O)c3ccccc3)C1[C@]4(OC(C)=O)[C@@H](O)[C@@H]2OC (some centres undefined),0.98
9,COc1cc([C@@H]2c3cc4c(cc3[C@H](O)[C@H]3COC(=O)[C@H]23)OCO4)cc(OC)c1OC,0.57
10,Cc1cc2c(C(C)C)c(O)c(O)c(C=O)c2c(O)c1-c1c(C)cc2c(C(C)C)c(O)c(O)c(C=O)c2c1O,0.95
11,O=P1(N(CCCl)CCCl)NCCCO1 (centres undefined),0.79
12,C#CC1(O)CCC2C3CCC4=CC(=O)CCC4(C)C3CCC21C (centres undefined),0.91
13,N#C/C(=C\c1ccc(O)cc1)C(=O)O,1.34
14,CN(C)[C@@H]1C(=O)C(C(N)=O)=C(O)[C@@]2(O)C(=O)C3=C(O)c4c(O)ccc(Cl)c4[C@@](C)(O)[C@H]3C[C@@H]12,0.9
15,C=CCN1CC[C@]23c4c5ccc(O)c4OC2C(=O)CC[C@@]3(O)[C@H]1C5 (some centres undefined),1.1
16,CC1[C@H](C)OC(=O)CC(O)CC(O)CC(O)CCC(O)C(O)C[C@]2(O)CC(O)C(C(=O)O)C(CC(OC3O[C@H](C)[C@@H](O)[C@H](N)[C@@H]3O)/C=C/C=C/C=C/C=C/CC/C=C/C=C/[C@H](C)[C@H]1O)O2 (some centres undefined),1.2
17,CC(=O)C1=C(O)C2C3c4c[nH]c5cccc(c45)CC3C(C)(C)N2C1=O (centres undefined),1.11
18,CCCCCCCCCCCCCCCC[N+](C)(C)C,0.93
19,CC(=O)[O][Hg][c]1ccccc1,1.14
